# Experimental data as given in PubChem BioAssay (Tox21).
# Results filed as inconclusive are left out. A call without a number means that no potency is given here. The source made the active and inactive calls. Calls follow the shape of the dose curve; as a rule, active = well fitted cell-killing curve with a large enough effect in the repeat runs; inconclusive = weak or mixed curves, or effect the other way; inactive = no such curve, though single readings can be large or run the other way.
# Experiment: qHTS assay to identify small molecule antagonists of the glucocorticoid receptor (GR) signaling pathway - cell viability counter screen (AID 720693); also: nearly all actives have a fitted effect of over 55% in size
# Details: GR-bla HeLa viability, CellTiter-Glo luminescence, 18 h, with 5 nM dexamethasone present; series mostly up to 58.5 µM
# From the text: National Center for Advancing Translational Sciences [NCATS]
# NIH Chemical Genomics Center [NCGC]
# U.S. Environmental Protection Agency [EPA]
# National Institutes of Environmental Health Sciences [NIEHS]
# National Toxicology Program [NTP]
# U.S. Food and Drug Administration [FDA]
# The Glucocorticoid receptor (GR) is one of the members of the nuclear receptor family of ligand-dependent transcription factors. GR plays a critical role in carbohydrate, protein and lipid metabolisms and programmed cell death. CellSensor GR-bla HeLa cell line (Invitrogen) contains a beta-lactamase reporter gene under the control of the glucocorticoid response element stably integrated into HeLa cells, a cervical cancer cell line that expresses glucocorticoid receptor. The activation of the reporter gene under culture conditions can be detected by fluorescence intensity. This cell line has been used to screen the Tox21 10K compound library and to identify the compounds that inhibit the GR signaling. The cytotoxicity of the Tox21 compound library against the GR-bla HeLa cell line was tested in parallel by measuring the cell viability using CellTiter-Glo assay in the same wells.
# Tox21 Assay Protocol Summary:
# The GR-bla HeLa cells were dispensed at 1500 cells/5 ul/well in 1536-well black wall/clear bottom plates using a Multidrop Combi (ThermoFisher Scientific, Waltham, MA) dispenser. After the assay plates were incubated at a 37 C/5% CO2 incubator for 4 hours, 23 nL of compounds dissolved in DMSO, positive controls or DMSO only was transferred to the assay plate by a pintool station (Kalypsys, San Diego, CA), followed by addition of 1 uL of dexamethasone (5 nM, final concentration in the well). The plates were incubated at 37 C for 18 hours. After 1 uL of LiveBLAzerTM B/G FRET substrate was added using a Flying Reagent Dispenser (Aurora Discovery, San Diego, CA), the plates were incubated at room temperature (RT) for 2 hours, and fluorescence intensity was measured by an Envision plate reader (PerkinElmer, Shelton, CT). After measurement of bla assay, 3 ul CellTiter-Glo (Promega, Madison, WI) was added to measure the cytotoxicity and the plates were then incubated at RT for 30 min. The luminescence was measured using a ViewLux (Perkin Elmer) plate reader.
row,Compound,Potency
1,CCC(C)c1ccc(O)cc1 (stereo not given),inactive
2,O=P(Oc1ccccc1)(Oc1ccccc1)Oc1ccccc1,inactive
3,C=CCc1ccc(OC)cc1,inactive
4,Nc1ccc(-c2ccc(N)c(N)c2)cc1N,inactive
5,CCN(CC)N=O,inactive
6,O=P(O)(O)CCCl,inactive
7,NC(=S)Nc1ccccc1,inactive
8,CC(O)CCO (stereo not given),inactive
9,CC(C)Oc1cc(-n2nc(C(C)(C)C)oc2=O)c(Cl)cc1Cl,inactive
10,ClC1C(Cl)C(Cl)C(Cl)C(Cl)C1Cl (stereo not given),inactive
11,C#C[C@]1(O)CC[C@H]2[C@@H]3CCC4=CC(=O)CC[C@]4(C)[C@H]3CC[C@@]21C,inactive
12,Cc1c(COC(=O)[C@@H]2[C@H](/C=C(\Cl)C(F)(F)F)C2(C)C)cccc1-c1ccccc1,inactive
13,Clc1nc(Cl)nc(Cl)n1,inactive
14,O=[N+]([O-])c1c(Cl)c(Cl)c(Cl)c(Cl)c1Cl,inactive
15,COc1ccc(C(CN(C)C)C2(O)CCCCC2)cc1 (stereo not given),inactive
16,NNC(N)=S,inactive
17,CNC(=O)N(C)c1nnc(C(C)(C)C)s1,inactive
18,CC(C)=CC1C(C(=O)OCc2coc(Cc3ccccc3)c2)C1(C)C (stereo not given),inactive
19,O=C(NC(=O)c1c(F)cccc1F)Nc1ccc(Cl)cc1,inactive
20,CCCCN(CCCC)N=O,inactive

row,Compound,Potency
1,CCCCNC(=O)n1c(NC(=O)OC)nc2ccccc21,inactive
2,c1ccc(N=Nc2ccccc2)cc1,inactive
3,CC(C)C(=O)OCC(C)(C)C(OC(=O)C(C)C)C(C)C (stereo not given),inactive
4,Nc1c(Cl)cc([N+](=O)[O-])cc1Cl,inactive
5,CC(C)NC(C)C,inactive
6,N#CC(Br)Br,inactive
7,CC(C)(C)c1ccccc1O,inactive
8,CCC(C)(c1ccc(O)cc1)c1ccc(O)cc1,inactive
9,Oc1cc(Cl)ccc1Cl,inactive
10,Brc1ccc(Oc2cc(Br)c(Br)cc2Br)c(Br)c1,inactive
11,CCCCCCOC(=O)c1ccccc1C(=O)OCCCCCC,inactive
12,CCC(C)c1cc([N+](=O)[O-])cc([N+](=O)[O-])c1O (stereo not given),inactive
13,c1nc[nH]n1,inactive
14,O=[N+]([O-])c1cccc2ccccc12,inactive
15,O=C(CCl)c1ccccc1,inactive
16,S=C1NCCN1,inactive
17,Nc1ccc(Cl)c(Cl)c1,inactive
18,CCCCC(CC)COC(=O)c1ccc(C(=O)OCC(CC)CCCC)c(C(=O)OCC(CC)CCCC)c1 (stereo not given),inactive
19,Cc1ccc(N)c(N)c1,inactive
20,CC1(C)C(C=C(Cl)Cl)C1C(=O)OC(C#N)c1cccc(Oc2ccccc2)c1 (stereo not given),inactive
